A selection: hits, their analogues and other compounds. The true share with any hit is near 12%.
Sm TGR block = S. mansoni TGR enzyme inhibition; Q962Y6; purified TGR, DTNB reduction, TNB absorbance 405 nm; Potency, µM (titrated, usually from 114 µM), without a hit: top-dose activity change, negative = inhibition, actives largely listed as inhibitors; 360,000 compounds, 3% hits; AID 485364; also: % is scaled to controls: 0 for no effect and ±100 for the full control effect; nearly all actives have a fitted effect of over 60% in size
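TGR 20 nM + NADPH 100 uM (dispensed conc.), cpd preinc 15 min RT; start with NADPH (500 uM addition) then DTNB (15 mM addition). Kinetic TNB absorbance, 405 nm filter. Four-parameter Hill fit across titration.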
SARS PLP yeast = inhibitors of SARS-CoV papain-like protease in yeast; AID 485353; 330,000 compounds, 0.19% hits; S. cerevisiae expressing SARS-CoV PLpro, growth rescue; Potency, µM (doses to about 32.9 µM), inactives show at the highest dose activity, positive = growth rescue, most hits filed as activators; calls by dose curve; also: 0% is about no effect; nearly all actives have a fitted effect of over 55% in size
Pf growth 48h = P. falciparum growth inhibition at 48 hours (one generation); AID 504832; 310,000 compounds, 5.9% hits; P. falciparum luciferase growth in erythrocytes, 48 h; Potency, µM (top dose mostly 28.7 µM), without a hit: top-dose activity change, negative = inhibition, usual class: inhibitors; also: % is scaled to controls: 0 for no effect and ±100 for the full control effect
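In quantitative HTS format, infected erythrocytes bearing luciferase-reporter parasites were treated for a single generation at 37 C. Luminescence after adding detection reagent served as the growth measure.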
Pf growth 96h = inhibits malaria parasite growth, 96 h | P. falciparum luciferase reporter growth, 96 h | Potency, µM (highest dose often 28.7 µM), for inactives: at the top dose activity change, negative = inhibition, usual class: inhibitors | 320,000 compounds, 6.9% hits | AID 504834; also: % is scaled to controls: 0 for no effect and ±100 for the full control effect
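Two-generation exposure (96 h) targets delayed-death phenotype. Reporter parasites carrying integrated firefly luciferase, in red cells at 2% hematocrit and 0.05% parasitemia final, kept at 37 C, 5% CO2; luminescence loss indicates inhibition.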
* = called active by the depositor; ? = inconclusive; / = no result given; [ ] = another dose, or the depositor's remark. Unless noted, calls follow the shape of the dose curve; as a rule, active = well fitted curve in the direction sought with a large enough effect; inconclusive = small, poorly fitted or top-dose-only effect, or another doubt; inactive = no such curve, though single readings can be large; an effect the other way counts as inactive or inconclusive. Potency is read from the fitted curve at half-maximal effect.

SMILES | Sm TGR block | SARS PLP yeast | Pf growth 48h | Pf growth 96h
CCCCNC(=O)Cn1c(=O)c2c(ncn2CC)n(Cc2ccccc2)c1=O | -25% | -1% | -2% | 13µM*
COC(=O)c1ccc(CN2CCCC(C(=O)c3ccccc3OC)C2)cc1 (centres undefined) | -10% | 7% | 0% | -6%
COc1cc(C(=O)N2CCc3ccccc32)c([N+](=O)[O-])cc1OC | -25% | 5% | 0% | 72%
CCN1C(=O)[C@H]2[C@@H](c3ccc(-c4ccccc4)cc3)N3CCCC[C@@]3(C(=O)OC)[C@H]2C1=O | ? | 8% | 10µM* | ?
O=C(NCc1ccco1)c1cc(-c2cccc(Cl)c2)on1 | 4% | -23% | 21% | 38%
CC(C)[C@H](NC(=O)C1CC(=O)N(c2ccc3c(c2)OCO3)C1)C(=O)NC1CCCC1 (some centres undefined) | -30% | 4% | 22% | 22%
O=c1c(Cl)c(N2CCN(c3ccc(F)cc3)CC2)cnn1C12CC3CC(CC(C3)C1)C2 | 3% | 10% | 4.7µM* | 4.1µM*
Cc1ccc(NC(=O)CC(C)c2ccccc2)cc1S(=O)(=O)N1CCOCC1 (centres undefined) | / | -5% | / | /
CC1Sc2ccc(S(=O)(=O)CCC(=O)NCc3ccccc3)cc2NC1=O (centres undefined) | -2% | 4% | -1% | ?
O=C(NC(=O)c1ccccc1O)c1ccc(C(F)(F)F)cc1 | 9% | -4% | ? | 2.3µM*
COc1ccc(CCNc2ncnc3c2c(-c2ccccc2)cn3-c2ccc(F)cc2)cc1OC | -1% | / | / | /
CC1CCCN(C(=O)c2cc3ccccc3cc2O)C1 (centres undefined) | 1% | -3% | ? | ?
CN1/C(=C/C2CC(=O)N(c3ccc([N+](=O)[O-])cc3)C2=O)C(C)(C)c2ccccc21 (centres undefined) | 13µM* | 3%[6.58 µM] | / | ?
O=S(=O)(c1ccc2c(c1)CCCC2)N1CCNCC1 | -16% | -2% | -8% | 8%
COC(=O)CCC(=O)OC1(C)C(=O)C=C2C=C(C3CC3)N(CCCCO)C=C2C1=O (centres undefined) | -36% | -1% | ? | 7.4µM*
COc1ccc2c(c1)c(=O)c(C(=O)c1ccc(Cl)cc1)cn2CC(=O)Nc1ccc2c(c1)OCCO2 | 2% | / | / | /
CCOc1ccc(N2C(=O)CC(NC3CCN(C(=O)c4ccc(F)cc4)CC3)C2=O)cc1 (centres undefined) | 18µM* | -20% | -4% | 31%
Cc1nn(-c2ccccc2)c2nc(C(Cl)(Cl)Cl)[nH]c(=O)c12 | 13µM* | -1% | -27% | -16%
O=C(NC1CCCC1)C(c1ccccn1)N(C(=O)c1csnn1)c1ccccc1F (centres undefined) | -4% | 0% | -1% | 15%
CCOc1ccc(NC(=O)c2ccc3c(c2)N(Cc2ccc(F)cc2)C(=O)CS3=O)cc1 (centres undefined) | 13% | -3% | 10µM* | ?
Cc1ccccc1C1=CCN(c2ncc(NC(=O)c3ccc(Cl)cc3)cc2C(=O)O)CC1 | 40µM* | / | / | /
O=C(NCCN1CCOCC1)c1ccccc1N1C(=O)[C@@H]2Cc3c([nH]c4ccccc34)C(c3ccccc3)N2C1=O (some centres undefined) | -3% | 6% | ? | ?
NNC(=O)CN1C(c2ccc(Cl)cc2)=Nc2ccc(Br)cc2C1c1ccccc1 (centres undefined) | 6% | -5% | 8.3µM* | 34%
Cc1ccc(NC(=O)c2noc(C(C)C)c2[N+](=O)[O-])cc1 | 40µM* | 0% | ? | ?
C#Cc1ccc([C@H]2C=C(C(=O)N3CCN(Cc4ccc5c(c4)OCO5)CC3)O[C@@H](OCC)[C@@H]2CCCO)cc1 | -12% | 0% | 4.1µM* | 4.1µM*
SMILES | Sm TGR block | SARS PLP yeast | Pf growth 48h | Pf growth 96h
S=C(NCc1ccccc1)NCc1ccccc1Cl | -15% | 28% | 6% | ?
CC(/C=N/n1c(-c2cc(C)[nH]n2)n[nH]c1=S)=C\c1ccco1 | 13µM* | 0% | 8% | 83%
Cn1nc([N+](=O)[O-])nc1Oc1ccccc1F | 0% | 0% | -1% | 13µM*
O=C(Nc1ccc(N2CCCCC2)c(Cl)c1)c1ccc(N2CCOCC2)c([N+](=O)[O-])c1 | 0% | -1% | 5.2µM* | ?
CCN1C(=O)[C@H]2[C@@H](c3ccc(-c4ccc5c(c4)OCO5)cc3)N3CCC[C@@]3(C(=O)OC)[C@H]2C1=O | -9% | 2% | ? | -14%
CCOC(=O)CSc1nc2c(c(-c3ccc(C)o3)c1C#N)CCCC2 | 45µM* | 0% | -30% | -25%
CCN(CCCNC(=O)CSc1cc(=O)n(C)c2ccccc12)c1ccccc1 | 1% | / | / | /
